The source made the active and inactive calls. The calls were made as follows: active = hit-call score of the fitted dose curve at least 0.9, where 1 is the maximum; inactive = score below 0.9.
read-out: Interleukin 6 Receptor (IL6R), IL6R (gene 3570); assay: LTEA_HepaRG_IL6R: Life Technologies and Expression Analysis (LTEA) Assay for Interleukin 6 Receptor (IL6R) using HepaRG (AID 2283510); settings: mRNA level, 48 h; actives raise or lower the signal;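 as to AC50: differentiated human HepaRG liver cells in serum-free induction medium; TaqMan qRT-PCR signal normalized to ACTB GAPDH and POLR2A housekeeping genes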
Outline: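 Differentiated HepaRG cells, plated 48 h, then exposed in duplicate for 48 h in serum-free induction medium to 8 half-log concentrations (top 100 uM, 0.5% DMSO). IL6R mRNA measured by TaqMan qRT-PCR, normalized to ACTB/GAPDH/POLR2A; bidirectional fit vs DMSO.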

SMILES	outcome	AC50
COCC(C)N(C(=O)CCl)c1c(C)csc1C (stereo unspecified)	inactive	–
COC(=O)c1c(C(F)F)nc(C(F)(F)F)c(C2=NCCS2)c1CC(C)C	–	12.2 µM (active)
Cn1c(-c2ccccc2)cc(-c2ccccc2)[n+]1C	inactive	–
COC(=O)NS(=O)(=O)c1ccc(N)cc1	inactive	–
CC(C)Nc1nc(Cl)nc(NC(C)C)n1	inactive	–
COC(=O)NC(=S)Nc1ccccc1NC(=S)NC(=O)OC	inactive	–
Clc1cccc(C(Cl)(Cl)Cl)n1	inactive	–
COP(=S)(OC)Oc1ccc([N+](=O)[O-])c(C)c1	inactive	–
CCOP(=S)(OCC)Oc1nc(Cl)n(C(C)C)n1	–	12.2 µM (active)
COc1cc(Cl)c(OC)cc1Cl	inactive	–
CCCCC(O)(Cn1cncn1)c1ccc(Cl)cc1Cl (stereo unspecified)	inactive	–
CNC(=O)N(C)c1nnc(C(C)(C)C)s1	inactive	–
O=C(Nc1ccccc1-c1ccc(Cl)cc1)c1cccnc1Cl	inactive	–
CCNC(=O)NC(=O)C(C#N)=NOC	inactive	–
CCN(CC)C(=O)C(C)Oc1cccc2ccccc12 (stereo unspecified)	–	20.3 µM (active)
CC1(C)CON(Cc2ccccc2Cl)C1=O	inactive	–
CCOc1nc(C(Cl)(Cl)Cl)ns1	–	0.987 µM (active)
CN=C=S	inactive	–

SMILES	outcome	AC50
C=C(C)CN(CC)c1c([N+](=O)[O-])cc(C(F)(F)F)cc1[N+](=O)[O-]	inactive	–
Nc1c(Cl)c(Cl)nc(C(=O)O)c1Cl	inactive	–
CC1(C)C(C=C(Cl)Cl)C1C(=O)OC(C#N)c1cccc(Oc2ccccc2)c1 (stereo unspecified)	inactive	–
Cc1cnc(C2=NC(C)(C(C)C)C(=O)N2)c(C(=O)O)c1 (stereo unspecified)	inactive	–
CSC(=O)c1c(C(F)F)nc(C(F)(F)F)c(C(=O)SC)c1CC(C)C	inactive	–
CCOc1cc(C(C)(C)C)ccc1C1COC(c2c(F)cccc2F)=N1 (stereo unspecified)	inactive	–
CC(C)N1C(=O)c2ccccc2NS1(=O)=O	inactive	–
CCCC(=NOCC)C1=C(O)CC(CC(C)SCC)CC1=O (stereo unspecified)	inactive	–
C=CCOC(=O)C(C)(C)OC(=O)c1cc(-n2c(=O)cc(C(F)(F)F)n(C)c2=O)ccc1Cl	inactive	–
CC(C)Oc1cccc(NC(=O)c2ccccc2C(F)(F)F)c1	inactive	–
CC(C)NC(=O)N1CC(=O)N(c2cc(Cl)cc(Cl)c2)C1=O	–	2.86 µM (active)
CC(C)(C)C(=O)C(Oc1ccc(Cl)cc1)n1cncn1 (stereo unspecified)	inactive	–
CC1(C)CCC(=Cc2ccc(Cl)cc2)C1(O)Cn1cncn1 (stereo unspecified)	inactive	–
COCC(=O)N(c1c(C)cccc1C)C(C)C(=O)OC (stereo unspecified)	inactive	–
CCOc1nc(F)cc2nc(S(=O)(=O)Nc3c(Cl)cccc3Cl)nn12	inactive	–
COP(=O)(OC)O/C(C)=C/C(=O)N(C)C	inactive	–
CC(C)N1C(=O)N(c2ccccc2)CSC1=NC(C)(C)C	inactive	–

read-out: Potassium channel subfamily K member 1 (KCNK1), KCNK1 (gene 3775); assay: LTEA_HepaRG_KCNK1: Life Technologies and Expression Analysis (LTEA) Assay for Potassium channel subfamily K member 1 (KCNK1) using HepaRG (AID 2283511); settings: mRNA level, 48 h; actives raise or lower the signal
Outline: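 Gain or loss of KCNK1 mRNA is the read-out, quantified by qRT-PCR against three housekeeping genes after 48 h chemical treatment of human HepaRG liver cells. Concentrations ran from 100 uM downward in half-log steps, vehicle 0.5% DMSO.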

SMILES	outcome	AC50
COCC(C)N(C(=O)CCl)c1c(C)csc1C (stereo unspecified)	inactive	–
COC(=O)c1c(C(F)F)nc(C(F)(F)F)c(C2=NCCS2)c1CC(C)C	inactive	–
Cn1c(-c2ccccc2)cc(-c2ccccc2)[n+]1C	inactive	–
COC(=O)NS(=O)(=O)c1ccc(N)cc1	inactive	–
CC(C)Nc1nc(Cl)nc(NC(C)C)n1	inactive	–
COC(=O)NC(=S)Nc1ccccc1NC(=S)NC(=O)OC	inactive	–
Clc1cccc(C(Cl)(Cl)Cl)n1	inactive	–
COP(=S)(OC)Oc1ccc([N+](=O)[O-])c(C)c1	inactive	–
CCOP(=S)(OCC)Oc1nc(Cl)n(C(C)C)n1	inactive	–
COc1cc(Cl)c(OC)cc1Cl	inactive	–
CCCCC(O)(Cn1cncn1)c1ccc(Cl)cc1Cl (stereo unspecified)	–	41.3 µM (active)
CNC(=O)N(C)c1nnc(C(C)(C)C)s1	inactive	–
O=C(Nc1ccccc1-c1ccc(Cl)cc1)c1cccnc1Cl	inactive	–
CCNC(=O)NC(=O)C(C#N)=NOC	inactive	–
CCN(CC)C(=O)C(C)Oc1cccc2ccccc12 (stereo unspecified)	inactive	–
CC1(C)CON(Cc2ccccc2Cl)C1=O	inactive	–
CCOc1nc(C(Cl)(Cl)Cl)ns1	–	1.22 µM (active)
CN=C=S	inactive	–

SMILES	outcome	AC50
C=C(C)CN(CC)c1c([N+](=O)[O-])cc(C(F)(F)F)cc1[N+](=O)[O-]	inactive	–
Nc1c(Cl)c(Cl)nc(C(=O)O)c1Cl	inactive	–
CC1(C)C(C=C(Cl)Cl)C1C(=O)OC(C#N)c1cccc(Oc2ccccc2)c1 (stereo unspecified)	inactive	–
Cc1cnc(C2=NC(C)(C(C)C)C(=O)N2)c(C(=O)O)c1 (stereo unspecified)	inactive	–
CSC(=O)c1c(C(F)F)nc(C(F)(F)F)c(C(=O)SC)c1CC(C)C	inactive	–
CCOc1cc(C(C)(C)C)ccc1C1COC(c2c(F)cccc2F)=N1 (stereo unspecified)	inactive	–
COC(=O)N(C(=O)N1CO[C@@]2(C(=O)OC)Cc3cc(Cl)ccc3C2=N1)c1ccc(OC(F)(F)F)cc1	inactive	–
CC(C)N1C(=O)c2ccccc2NS1(=O)=O	inactive	–
CCCC(=NOCC)C1=C(O)CC(CC(C)SCC)CC1=O (stereo unspecified)	inactive	–
C=CCOC(=O)C(C)(C)OC(=O)c1cc(-n2c(=O)cc(C(F)(F)F)n(C)c2=O)ccc1Cl	inactive	–
CC(C)Oc1cccc(NC(=O)c2ccccc2C(F)(F)F)c1	inactive	–
CC(C)NC(=O)N1CC(=O)N(c2cc(Cl)cc(Cl)c2)C1=O	inactive	–
CC(C)(C)C(=O)C(Oc1ccc(Cl)cc1)n1cncn1 (stereo unspecified)	inactive	–
CC1(C)CCC(=Cc2ccc(Cl)cc2)C1(O)Cn1cncn1 (stereo unspecified)	inactive	–
COCC(=O)N(c1c(C)cccc1C)C(C)C(=O)OC (stereo unspecified)	inactive	–
CCOc1nc(F)cc2nc(S(=O)(=O)Nc3c(Cl)cccc3Cl)nn12	inactive	–
COP(=O)(OC)O/C(C)=C/C(=O)N(C)C	inactive	–
CC(C)N1C(=O)N(c2ccccc2)CSC1=NC(C)(C)C	inactive	–
